# Reference: the supplement of paper PMC9334596
# Several values for one entry are separate records, joined by “and”; a condition that tells them apart may be missing. Equal entries are not always repeated. Whole data set: some 5,300 compounds, median “PER2::LUC luminescence relative to vehicle control” near 0.96, cut for the highest 2% near 1.3. Only a selection was taken, and the highest values are over-represented in it overall.
# System: mPer2Luc MEF
# Assay: PER2::LUC luminescence relative to vehicle control (fold of vehicle); higher = higher PER2::LUC reporter signal
# Conditions: 10 µM
# In short: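 Each value gives PER2::LUC luminescence as fold of vehicle control, measured with the ONE-Glo luciferase assay system in mouse embryonic fibroblasts carrying the mPer2Luc reporter. Cells grown in DMEM with 10% FBS at 37 °C and 5% CO2 were seeded at ~3000 per well in 384-well plates. Library compounds were added at 10 μM 48 h later, and readings were taken 24 h and 30 h after treatment.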
compound,measurement,setting,value
CN(C)c1ccc2c(c1)OC(N)=C(C#N)C2c1cccc(C(F)(F)F)c1 (stereo not given),PER2::LUC luminescence,time after treatment 24 h,1.04
same,PER2::LUC luminescence,time after treatment 30 h,1
CCc1c(C(=O)NNC(=O)[C@H](O)c2cc(F)cc(F)c2)ccc(O)c1C,PER2::LUC luminescence,time after treatment 24 h,1
same,PER2::LUC luminescence,time after treatment 30 h,0.957
N=C(N/N=C/c1ccc(Cl)cc1)N/N=C/c1ccc(Cl)cc1,PER2::LUC luminescence,time after treatment 24 h,0.996
same,PER2::LUC luminescence,time after treatment 30 h,0.988
COc1cc2ncnc(Nc3cccc(I)c3)c2cc1OC,PER2::LUC luminescence,time after treatment 24 h,0.808
same,PER2::LUC luminescence,time after treatment 30 h,0.774
OCc1cc2c(cn1)[nH]c1ccccc12,PER2::LUC luminescence,time after treatment 24 h,0.851
same,PER2::LUC luminescence,time after treatment 30 h,0.873
CCc1c(C(=O)NNC(=O)[C@@H](O)c2cc(F)cc(F)c2)ccc(O)c1C,PER2::LUC luminescence,time after treatment 24 h,1.02
same,PER2::LUC luminescence,time after treatment 30 h,1.09
CC1=C(/C=C/C(C)=C/C=C/C(C)=C/C=C/C=C(C)/C=C/C=C(C)/C=C/C2=C(C)C(=O)CCC2(C)C)C(C)(C)CCC1=O,PER2::LUC luminescence,time after treatment 24 h,0.908
same,PER2::LUC luminescence,time after treatment 30 h,0.963
C#CCCC(=O)O,PER2::LUC luminescence,time after treatment 24 h,1.07
same,PER2::LUC luminescence,time after treatment 30 h,0.985
Nc1ccc(S(=O)(=O)NCCc2ccccc2)cc1,PER2::LUC luminescence,time after treatment 24 h,1.03
same,PER2::LUC luminescence,time after treatment 30 h,1
O=C(O)Cc1cccc(OCCCN(Cc2cccc(C(F)(F)F)c2Cl)CC(c2ccccc2)c2ccccc2)c1,PER2::LUC luminescence,time after treatment 24 h,1.4
same,PER2::LUC luminescence,time after treatment 30 h,1.47
COc1ccc(S(=O)(=O)Nc2ccccc2CN(C)C/C=C/c2ccc(Cl)cc2)cc1,PER2::LUC luminescence,time after treatment 24 h,1.02 and 0.909
same,PER2::LUC luminescence,time after treatment 30 h,0.939 and 0.913
CCCCCCCCCCCCCC[C@@H](O)[C@@H](O)[C@@H](CO)NC(C)=O,PER2::LUC luminescence,time after treatment 24 h,1.07
same,PER2::LUC luminescence,time after treatment 30 h,1.04
O=C(Nc1ccc(OC(F)(F)F)cc1)c1sccc1NCc1ccnc2ccccc12,PER2::LUC luminescence,time after treatment 24 h,1.76
same,PER2::LUC luminescence,time after treatment 30 h,1.99
COc1cc(O)c2c(=O)cc(-c3ccc(O)cc3)oc2c1,PER2::LUC luminescence,time after treatment 24 h,1.21
same,PER2::LUC luminescence,time after treatment 30 h,1.32
COc1ccc(-c2cc(=O)c3c(O)cc(OC)cc3o2)cc1,PER2::LUC luminescence,time after treatment 24 h,1.29
same,PER2::LUC luminescence,time after treatment 30 h,1.46
N=C(N)c1ccc(N)cc1,PER2::LUC luminescence,time after treatment 24 h,0.971
same,PER2::LUC luminescence,time after treatment 30 h,1.01
CC(=O)Nc1ccc(O)cc1,PER2::LUC luminescence,time after treatment 24 h,0.846
same,PER2::LUC luminescence,time after treatment 30 h,0.81
CCOC(=O)c1ccc(N(C)c2csc(-c3ccccc3)n2)cc1,PER2::LUC luminescence,time after treatment 24 h,1.19
same,PER2::LUC luminescence,time after treatment 30 h,1.58
CC(=O)Nc1ncc([N+](=O)[O-])s1,PER2::LUC luminescence,time after treatment 24 h,1.33 and 1.09
same,PER2::LUC luminescence,time after treatment 30 h,0.865 and 1.09
CCCCC(CC)COC(=O)C=Cc1ccc(OC)cc1 (stereo not given),PER2::LUC luminescence,time after treatment 24 h,1.09
same,PER2::LUC luminescence,time after treatment 30 h,1.14
O=C(O)[C@@]1(CCCCCCOc2ccc(Cl)cc2)CO1,PER2::LUC luminescence,time after treatment 24 h,0.936
same,PER2::LUC luminescence,time after treatment 30 h,1.01
CC(=O)Nc1ccc(C(=O)O)cc1,PER2::LUC luminescence,time after treatment 24 h,1.03
same,PER2::LUC luminescence,time after treatment 30 h,0.901
C=CC1=C(C)C2=CC3=NC(=C(CC(=O)O)C4=NC(=C(C)C4=C(O)O)C=c4[nH]c(c(C)c4CC)=CC1=N2)C(CCC(=O)O)C3C (stereo not given),PER2::LUC luminescence,time after treatment 24 h,0.911
same,PER2::LUC luminescence,time after treatment 30 h,0.984
COc1cc(/C=C/C(=O)c2ccc(O)cc2O)ccc1O,PER2::LUC luminescence,time after treatment 24 h,1.02
same,PER2::LUC luminescence,time after treatment 30 h,1.04
Nc1ccc(/N=N/c2ccccc2)c(N)n1,PER2::LUC luminescence,time after treatment 24 h,1.76
same,PER2::LUC luminescence,time after treatment 30 h,1.7
CCN1C[C@H](C)n2c(c(O)c3c(=O)n(Cc4ccc(F)c(Cl)c4)nc(C(=O)NC)c32)C1=O,PER2::LUC luminescence,time after treatment 24 h,1.29
same,PER2::LUC luminescence,time after treatment 30 h,1.16
c1ccc2c3c([nH]c2c1)[C@H]1[C@@H]2CC[C@@H]([C@@H]4CCCN[C@@H]42)N1CC3,PER2::LUC luminescence,time after treatment 24 h,1.23
same,PER2::LUC luminescence,time after treatment 30 h,1
CC(C)COC(=O)c1ccc(N)cc1,PER2::LUC luminescence,time after treatment 24 h,1.34
same,PER2::LUC luminescence,time after treatment 30 h,1.43
COc1c2c(cc3occ(-c4ccc5c(c4)OCO5)c(=O)c13)OC(C)(C)C=C2,PER2::LUC luminescence,time after treatment 24 h,0.833
same,PER2::LUC luminescence,time after treatment 30 h,0.876
N[C@H](CC(=O)O)C(=O)O,PER2::LUC luminescence,time after treatment 24 h,1.09
same,PER2::LUC luminescence,time after treatment 30 h,1.08
O=C1Nc2nc(-c3c(O)cccc3OCC3CC3)cc([C@@H]3CCCNC3)c2CO1,PER2::LUC luminescence,time after treatment 24 h,0.574
same,PER2::LUC luminescence,time after treatment 30 h,0.66
CC(C(=O)O)c1ccc(-c2ccccc2)c(F)c1 (stereo not given),PER2::LUC luminescence,time after treatment 24 h,1.15
same,PER2::LUC luminescence,time after treatment 30 h,1.06
NC1(C(=O)O)CCc2cc(P(=O)(O)O)ccc21 (racemic),PER2::LUC luminescence,time after treatment 24 h,1.03
same,PER2::LUC luminescence,time after treatment 30 h,1.01
NCCOCCOCCNC(=O)Cc1ccc(Nc2nc(NCc3ccc(F)cc3)nc(NCC3CCCCC3)n2)cc1,PER2::LUC luminescence,time after treatment 24 h,1.09
same,PER2::LUC luminescence,time after treatment 30 h,1.03
O=c1c(O)c(-c2ccccc2O)oc2cc(O)cc(O)c12,PER2::LUC luminescence,time after treatment 24 h,0.983
same,PER2::LUC luminescence,time after treatment 30 h,0.996
COc1ncnc(NS(=O)(=O)c2ccc(N)cc2)c1OC,PER2::LUC luminescence,time after treatment 24 h,0.986
same,PER2::LUC luminescence,time after treatment 30 h,0.84
C[C@@H]1O[C@@H](OC[C@H]2O[C@@H](Oc3cc(O)c4c(c3)O[C@H](c3ccc(O)cc3)CC4=O)[C@H](O)[C@@H](O)[C@@H]2O)[C@H](O)[C@H](O)[C@H]1O,PER2::LUC luminescence,time after treatment 24 h,0.957
same,PER2::LUC luminescence,time after treatment 30 h,0.972
O=c1[nH]c(C2CCCN2)nc2c1oc1ccc(Cl)cc12 (stereo not given),PER2::LUC luminescence,time after treatment 24 h,1.22
same,PER2::LUC luminescence,time after treatment 30 h,1.29
CC(=O)NN(Cc1ccc(N)cc1)c1ncnc2c1ncn2[C@@H]1O[C@H](CO)[C@@H](O)[C@H]1O,PER2::LUC luminescence,time after treatment 24 h,1.03
same,PER2::LUC luminescence,time after treatment 30 h,0.913
CCC(C(=S)O[C@]12CCC[C@H](CC1)N2C)c1ccccc1 (stereo not given in full),PER2::LUC luminescence,time after treatment 24 h,0.715
same,PER2::LUC luminescence,time after treatment 30 h,0.77
COc1cc(NC(=O)c2ccc(-c3ccc(Cl)cc3)o2)cc(OC)c1,PER2::LUC luminescence,time after treatment 24 h,0.947
same,PER2::LUC luminescence,time after treatment 30 h,1.04
O=C(O)CCC(=O)Nc1ccc(S(=O)(=O)Nc2nccs2)cc1,PER2::LUC luminescence,time after treatment 24 h,0.666
same,PER2::LUC luminescence,time after treatment 30 h,0.939
CC(C)Cc1ccc(C(C)C(=O)O)cc1 (racemic),PER2::LUC luminescence,time after treatment 24 h,1.12
same,PER2::LUC luminescence,time after treatment 30 h,0.938
O=Nc1c(-c2c(O)[nH]c3ccccc23)[nH]c2ccccc12,PER2::LUC luminescence,time after treatment 24 h,1.72
same,PER2::LUC luminescence,time after treatment 30 h,2.02
COc1ccc(-c2cc(=O)c3c(O)cc(O)cc3o2)cc1,PER2::LUC luminescence,time after treatment 24 h,1.41
same,PER2::LUC luminescence,time after treatment 30 h,1.56
COc1c(O)c2c(=O)cc(OC)c3c4c(OC)cc(=O)c5c(O)c(OC)c6c(c(c1CC(C)=C6C(C)=O)c23)c54,PER2::LUC luminescence,time after treatment 24 h,0.779
same,PER2::LUC luminescence,time after treatment 30 h,0.948
CC(=O)OC/C=C(C)/C=C/C=C(C)/C=C/C1=C(C)CCCC1(C)C,PER2::LUC luminescence,time after treatment 24 h,0.964
same,PER2::LUC luminescence,time after treatment 30 h,0.832
O=C(c1ccc(OCCCc2c[nH]cn2)cc1)C1CC1,PER2::LUC luminescence,time after treatment 24 h,1.09 and 1.51
same,PER2::LUC luminescence,time after treatment 30 h,1.33 and 1.29
COc1ccc(-c2cc(=O)c3ccccc3o2)cc1,PER2::LUC luminescence,time after treatment 24 h,1.72
same,PER2::LUC luminescence,time after treatment 30 h,1.29
COc1ccc(/C=C/C(=O)Nc2ccccc2C(=O)O)cc1OC,PER2::LUC luminescence,time after treatment 24 h,0.844 and 0.327
COc1ccc2[nH]c([S+]([O-])Cc3ncc(C)c(OC)c3C)nc2n1 (stereo not given),PER2::LUC luminescence,time after treatment 24 h,0.776
same,PER2::LUC luminescence,time after treatment 30 h,1.01
O=C(O)CC1CC(c2ccccc2)=NO1 (stereo not given),PER2::LUC luminescence,time after treatment 24 h,0.994 and 1.06
same,PER2::LUC luminescence,time after treatment 30 h,0.948 and 1.15
COc1ccc2[nH]c([S+]([O-])Cc3ncc(C)c(OC)c3C)nc2c1 (stereo not given),PER2::LUC luminescence,time after treatment 24 h,0.886
same,PER2::LUC luminescence,time after treatment 30 h,1.08
